One may read the inhibition as the relative decrease from the control value, in per cent.

Activity calls are given as the source filed them. The rule behind the calls is not given here.

In this assay the target is Pantothenate synthetase (Mycobacterium tuberculosis (strain ATCC 25618 / H37Rv)) (UniProt P9WIL5). Briefly: Recombinant Mtb pantothenate synthetase (PanC) inhibitors, coupled enzyme, confirmatory (AID 375).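 Note: 0% = full reaction with vehicle and 100% = no enzyme background.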 As to conditions: coupled enzyme assay; at 10 µM, stronger effect = higher value.
Sequence of Pantothenate synthetase (Mycobacterium tuberculosis (strain ATCC 25618 / H37Rv)) (P9WIL5 whole entry, looked up): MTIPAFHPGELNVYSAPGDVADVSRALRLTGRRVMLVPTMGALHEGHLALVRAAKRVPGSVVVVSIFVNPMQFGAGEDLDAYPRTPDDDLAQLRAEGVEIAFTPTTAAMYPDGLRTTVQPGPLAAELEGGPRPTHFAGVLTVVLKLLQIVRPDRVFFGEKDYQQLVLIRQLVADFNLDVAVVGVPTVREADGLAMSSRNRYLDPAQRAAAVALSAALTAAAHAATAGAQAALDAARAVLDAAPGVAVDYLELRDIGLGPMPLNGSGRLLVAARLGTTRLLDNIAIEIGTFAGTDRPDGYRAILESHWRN
As for `CC(C)C(CO)NC(=O)CC(=O)NC(CO)C(C)C` (configuration not stated), the inhibition is 2% (inactive).
Then `COc1ccc2[nH]c(=O)c(CN(C(=O)c3cccnc3)c3ccccc3OC)cc2c1`, with 1% (inactive); and `Brc1ccc2ncnc(Nc3ccc(N4CCOCC4)cc3)c2c1`, with 0% (inactive); and `CC(C)COc1ccc(C(=O)OCCN2CCOCC2)cc1`, with 1% (inactive).
Then `Cc1ccc(NC2=NCC(=O)N2c2ccc3c(c2)OCCO3)c(C)c1`, with 7% (inactive); and `O=C(O)Cn1nc2ccccc2n1`, with 0% (inactive); and `CN(Cc1nc(-c2ccncc2)no1)S(=O)(=O)c1ccccc1`, with 6% (inactive).

The record behind these values is PubChem BioAssay.
